In all, about 2,000 compounds went through this assay and about 1,300 (65%) were called active. So high a share suggests a set chosen from earlier hits. A selection follows. A number with no mark means an inactive call. Rule as the data show it: active = inhibition above about 43%; inactive = the rest.
target: Prolyl endopeptidase-like (Homo sapiens) (UniProt Q4J6C6); experiment: human PREPL enzyme inhibitors, confirmation, biochemical, fluorescence polarization (AID 2803); details: recombinant PREPL, fluorescence polarization activity probe; at 5.96 µM; stronger effect = higher value;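 also: 0% = protein with DMSO and 100% = wells lacking protein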
Sequence (Q4J6C6 whole entry, looked up): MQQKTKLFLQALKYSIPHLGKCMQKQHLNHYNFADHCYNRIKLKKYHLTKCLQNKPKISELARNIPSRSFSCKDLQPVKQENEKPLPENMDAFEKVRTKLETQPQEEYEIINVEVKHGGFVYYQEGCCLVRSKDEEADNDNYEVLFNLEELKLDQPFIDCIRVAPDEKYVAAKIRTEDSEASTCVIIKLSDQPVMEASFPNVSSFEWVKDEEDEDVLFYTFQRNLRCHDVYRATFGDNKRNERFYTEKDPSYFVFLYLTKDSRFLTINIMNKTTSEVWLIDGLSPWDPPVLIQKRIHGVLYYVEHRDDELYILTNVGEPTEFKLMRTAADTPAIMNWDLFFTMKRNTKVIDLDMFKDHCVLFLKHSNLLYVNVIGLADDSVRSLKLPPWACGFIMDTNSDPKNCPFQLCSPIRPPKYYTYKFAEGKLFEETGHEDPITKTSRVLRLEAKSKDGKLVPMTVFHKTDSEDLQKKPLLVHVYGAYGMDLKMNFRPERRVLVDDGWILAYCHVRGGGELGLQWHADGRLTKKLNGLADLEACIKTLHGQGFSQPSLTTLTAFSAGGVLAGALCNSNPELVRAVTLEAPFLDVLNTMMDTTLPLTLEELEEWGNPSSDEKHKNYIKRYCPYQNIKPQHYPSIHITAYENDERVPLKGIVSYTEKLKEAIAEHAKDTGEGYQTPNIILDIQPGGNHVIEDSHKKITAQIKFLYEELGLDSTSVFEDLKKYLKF

Q: Which inhibition does the source give for `CCN(CC)c1ccc2cc(C(N)=O)/c(=N\NC(=O)c3ccncc3)oc2c1` here?
A: 56.2% (active)

Q: `CC(C)n1cnc2c(NCc3ccccc3)cc(OCC3CCN(C)CC3)cc21` was tested. Which inhibition did it give?
A: 54.1% (active)

Q: `COc1cc2c(cc1O)[C@H](Cc1ccc(Oc3cc(C[C@@H]4NCCc5cc(OC)c(O)cc54)ccc3O)cc1)NCC2` was tested. Which inhibition did it give?
A: 37.1%

Q: With `COc1ccc2cc1Oc1ccc(cc1)C[C@H]1c3cc(c(OC)cc3CCN1C)Oc1c(O)c(OC)cc3c1[C@H](C2)N(C)CC3` as the compound, how does the inhibition read?
A: 55.2% (active)

Q: Which inhibition does the source give for `O=C1c2ccccc2C(=O)c2c1cccc2N1CCN(C/C=C/c2ccccc2)CC1` here?
A: 80.7% (active)

Q: `Cc1ccc(N2CCN(C3=NC(=O)/C(=C\c4cccs4)S3)CC2)cc1` was tested. Which inhibition did it give?
A: 44.4% (active)

Q: Which inhibition does the source give for `COc1ccc2cc(C(=O)C3CCCN(C(=O)c4sc(C)nc4C)C3)ccc2c1` (stereo unspecified) here?
A: 31.8%

Q: Which inhibition does the source give for `COC(=O)Cc1nc2ccccc2[nH]1` here?
A: 7.22%

Q: With `COCCN(CCOC)c1nc(N)c2c(N)nc3c(c2c1C#N)CC(=O)N3Cc1ccc(Cl)cc1` as the compound, how does the inhibition read?
A: 19.2%

Q: How did the inhibition turn out when `Cc1ccc(OCC(=O)Nc2ccc(N3CCN(C(=O)c4ccco4)CC3)cc2)c(C)c1` was run?
A: 52.6% (active)

Q: `C[N+](C)(CCCCCC[N+](C)(C)CCCN1C(=O)c2cccc3cccc(c23)C1=O)CCCN1C(=O)c2cccc3cccc(c23)C1=O` was tested. Which inhibition did it give?
A: 56% (active)

Q: `Cc1ccccc1OCC(=O)Nc1ccc(N2CCN(C(=O)C(C)C)CC2)c(Cl)c1` was tested. Which inhibition did it give?
A: 42.7%

Q: For `O=C(NCc1ccccn1)c1ccc2nc(-c3ccco3)c(-c3ccco3)nc2c1`, which inhibition is on record?
A: 39.2%

Q: Which inhibition does the source give for `C[C@@H](CN1CCC[C@H]1CN1C(N)=NC[C@@H]1Cc1ccccc1)N1C[C@@H](Cc2ccccc2)N(CCCC2CCCC2)C1=N` here?
A: 42.6%

Q: `N#C/C(=C/c1ccc(N2CCCCC2)o1)C(=O)NCCc1c[nH]c2ccccc12` was tested. Which inhibition did it give?
A: 78.5% (active)

Q: `O=C(c1cc(C(=O)N2CCN(c3ccc(F)cc3)CC2)cc([N+](=O)[O-])c1)N1CCN(c2ccc(F)cc2)CC1` was tested. Which inhibition did it give?
A: 47.8% (active)

Q: Which inhibition does the source give for `COC(=O)[C@H]1[C@H]2C[C@H]3c4[nH]c5ccccc5c4CCN3C[C@@H]2CC[C@@H]1O` here?
A: 22.4%

Q: For `CC[C@@H](C)[C@@H]1CN([C@@H](C)CN2CCC[C@H]2CN2C(N)=NC[C@H]2C(C)C)C(=N)N1CCc1ccc(Cl)c(Cl)c1`, which inhibition is on record?
A: 66.1% (active)

Q: For `CCN1/C(=C/c2ccc3ccc(C)cc3[n+]2CC)Sc2ccccc21`, which inhibition is on record?
A: 52.8% (active)

Q: For `Nc1c(C(=O)c2cccs2)sc2nsc(SCCN3CCCCC3)c12`, which inhibition is on record?
A: 54.6% (active)

Q: For `CCOc1ccc2nc(N3CCCN(C(=O)Nc4ccccc4C)CC3)c(C#N)cc2c1`, which inhibition is on record?
A: 43.9% (active)

Q: How did the inhibition turn out when `C#CCOCCOCCOCCNc1nc(N2CCN(C(=O)CCCCCCCCCCNC(=O)Cn3cc(CCCCCN)nn3)CC2)nc(N2CCN(C(=O)CCCCCCCCCCNC(=O)[C@H](CO)n3cc(CCCSC)nn3)CC2)n1` was run?
A: 63.1% (active)

Q: With `O=C(OCC(=O)N1CCN(c2ccccc2)CC1)c1ccc([N+](=O)[O-])s1` as the compound, how does the inhibition read?
A: 22.6%

Q: Which inhibition does the source give for `CC(=O)N1CCN(c2ccc(NCc3ccc(C(C)C)cc3)cc2)CC1` here?
A: 61.9% (active)

Q: For `CC(C)CCNc1nc(N2CCCC2)c2c(c1C#N)CCN(C)C2`, which inhibition is on record?
A: 49% (active)

Q: For `CC(C)(C)Nc1nc(-c2ccccn2)nc2ccccc12`, which inhibition is on record?
A: 62.5% (active)

Q: How did the inhibition turn out when `CC1CCN(C(=O)c2ccc3c(c2)NC(=O)CN3)CC1` was run?
A: 12.2%

Q: For `CCC(CO)Oc1cc(NCc2ccccc2)c2ncn(C3CCCC3)c2c1` (stereo unspecified), which inhibition is on record?
A: 12%

Q: For `O=C1N[C@H](Cc2c[nH]c3ccccc23)COC(=O)[C@H](Cc2ccc(F)cc2)C/C=C\C[C@H]1CC(=O)N(CCO)Cc1ccccc1`, which inhibition is on record?
A: 34.5%

Q: How did the inhibition turn out when `Cc1ccc(C2CC(c3cccc(C)c3)n3nc(N)nc3N2)cc1` (stereo unspecified) was run?
A: 53.7% (active)

Q: `Cc1nc([N+](=O)[O-])nn1C12CC3CC(CC(Br)(C3)C1)C2` was tested. Which inhibition did it give?
A: 8.94%

Q: For `CN1CCN(c2ccc(NC(=O)COc3ccc(Cl)cc3Cl)cc2)CC1`, which inhibition is on record?
A: 58% (active)

Q: `CCN1C(=O)/C(=C\N2CCN(c3ccccc3)CC2)SC1=S` was tested. Which inhibition did it give?
A: 54.7% (active)

Q: `Oc1ccc2ccccc2c1N=Nc1nccs1` was tested. Which inhibition did it give?
A: 40.4%

Q: With `O=C(N/N=C/c1cccnc1)c1cc2ccccc2cc1O` as the compound, how does the inhibition read?
A: 5.89%

Q: With `CCN1/C(=C\c2ccc3ccccc3[n+]2CC)Sc2cc(C)ccc21` as the compound, how does the inhibition read?
A: 61.6% (active)

Q: Which inhibition does the source give for `Oc1c(CN2CCCC2)cc(COCc2ccccc2)c2cccnc12` here?
A: 69.6% (active)

Q: How did the inhibition turn out when `Nc1ccc(Nc2ccccc2)cc1` was run?
A: 29.3%

Q: Which inhibition does the source give for `Cn1c(CCN2CCCCCC2)nc2cc(NC(=O)Nc3ccccc3)ccc21` here?
A: 38.1%

Q: For `Cc1ccc(Nc2ccccc2N)cc1`, which inhibition is on record?
A: 32.1%

Q: Which inhibition does the source give for `O=C(NNc1c2ccccc2nc2ccccc12)c1cc2ccccc2cc1O` here?
A: 23.9%

Q: With `O=C1N=C(N2CCc3ccccc3C2)S/C1=C\c1ccc(O)cc1` as the compound, how does the inhibition read?
A: 48.4% (active)

Q: For `CC(=O)Nc1ccc(S(=O)(=O)Nc2ccc(N3CCCCC3)cc2)cc1`, which inhibition is on record?
A: 46.4% (active)

Q: For `Cc1ccc(NS(=O)(=O)c2ccc(N/N=C/c3ccccc3OCC(=O)O)c([N+](=O)[O-])c2)c(C)c1`, which inhibition is on record?
A: 46.4% (active)

Q: For `CNCC[C@H](Oc1ccc(C(F)(F)F)cc1)c1ccccc1`, which inhibition is on record?
A: 55.1% (active)

Q: `COc1ccc(NC(C)=O)cc1NC(=O)CN1CCN(C2c3ccccc3-c3ccccc32)CC1` was tested. Which inhibition did it give?
A: 37.7%
